Screens as filed in PubChem.
Most compounds without a hit are left out; they make up all but 21% or so of the library.
VP16 counter: inhibits Gal4-VP16 luciferase reporter, ROR gamma counter-screen; AID 2546; Potency, µM (doses to about 53.6 µM), without a hit: at the top dose activity, negative = inhibition, most hits filed as inhibitors; Drosophila S2 Gal4-VP16 UAS-luciferase, luminescence, 20 h; 3.5% of 310,000 active;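 note: Gal4-VP16 expression switched on by copper sulfate through the metallothionein promoter; potency is the fitted concentration of half-maximal effect; nearly all actives have a fitted effect of over 50% in size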
TDP1 cell noCPT: qHTS for Inhibitors of human tyrosyl-DNA phosphodiesterase 1 (TDP1): qHTS in cells in absence of CPT. DT40 Tdp1-/- hTDP1 cells, no CPT, ATP luminescence, 48 h. Potency, µM (doses to about 46.2 µM), inactives show top-dose activity change, negative = growth inhibition, most hits filed as inhibitors. 15% of 420,000 active. AID 686978, 2013; note: potency is the fitted concentration of half-maximal effect; nearly all actives have a fitted effect of over 55% in size
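Cells were dispensed at 400 per well, compounds added by pin tool, plates incubated ≥48 hr at 37 °C, then CellTiter-Glo added for 30 min at room temperature before luminescence reading. Line: DT40 Tdp1-/- complemented with hTDP1; camptothecin omitted.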
DT40 TDP1 CPT: DT40-hTDP1 cell growth loss with CPT. chicken DT40 Tdp1-/-;hTDP1 cells + 20 nM CPT, ATP luminescence, 48 h. Potency, µM (series often up to 46.2 µM), inactives show top-dose activity change, negative = growth inhibition, actives largely listed as inhibitors. 12% of 420,000 active. AID 686979; note: potency is the fitted concentration of half-maximal effect; nearly all actives have a fitted effect of over 55% in size
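Chicken DT40 Tdp1-/- cells stably complemented with human TDP1 were seeded at 400 cells/well in medium containing 20 nM camptothecin, exposed to pin-transferred compounds, and grown at 37 °C for at least 48 hr. Viability was read as ATP luminescence.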
RORgamma inh: blocks mouse ROR gamma transcriptional activity; P51450; Drosophila S2 Gal4-RORgamma UAS-luciferase reporter, 20 h; Potency, µM (highest dose often 53.6 µM), for the others: at the highest dose activity change, negative = inhibition, most hits filed as inhibitors; 5.4% of 310,000 active; note: potency is the fitted concentration of half-maximal effect; nearly all actives have a fitted effect of over 60% in size
Target sequence (P51450 whole entry, looked up, the tested form may be a part): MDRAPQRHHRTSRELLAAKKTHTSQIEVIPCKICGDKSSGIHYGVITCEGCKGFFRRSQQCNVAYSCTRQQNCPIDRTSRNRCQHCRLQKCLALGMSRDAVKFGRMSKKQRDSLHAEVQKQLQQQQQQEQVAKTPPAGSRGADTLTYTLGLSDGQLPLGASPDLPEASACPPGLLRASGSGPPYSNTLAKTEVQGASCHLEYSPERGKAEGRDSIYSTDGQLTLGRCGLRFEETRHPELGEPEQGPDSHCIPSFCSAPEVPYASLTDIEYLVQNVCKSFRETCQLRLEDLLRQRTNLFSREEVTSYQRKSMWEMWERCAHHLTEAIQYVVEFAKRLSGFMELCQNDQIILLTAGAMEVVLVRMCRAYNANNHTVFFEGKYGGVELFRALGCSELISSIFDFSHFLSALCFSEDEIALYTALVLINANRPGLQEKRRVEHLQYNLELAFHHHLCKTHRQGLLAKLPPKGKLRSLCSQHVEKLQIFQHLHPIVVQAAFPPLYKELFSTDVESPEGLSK
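Schneider cells (Drosophila), stable Gal4 DBD–ROR gamma + UAS-luc; 1 hr cmpd preincubation; Cu2+ induction 700 uM final; 20 hr ambient; luminescence.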
IL-1B inflam inh: inflammasome signaling inhibition, IL-1 beta readout; THP-1 LPS/ATP IL-1B secretion, AlphaLISA, 16 h; active compounds read low; activity change, % at 57.5 µM; 4.7% of 360,000 active; in the data active = activity change below about -50%; inconclusive = mostly about -30% to -49%
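Secreted IL-1B measured by AlphaLISA bead assay after 16 h compound exposure of THP-1 cells; compounds (final up to 57.5 uM) added 1 h before LPS (250 ng/mL) and ATP (1.25 mM) stimulation; lower signal means less secretion.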
ELG1 repair inh: inhibitors of ELG1-dependent DNA repair in HEK293T cells; HEK293T ELG1-luciferase reporter, luminescence, 16 h; DNA damage induced by 5-fluorouridine; Potency, µM (doses to about 46.1 µM), for inactives: top-dose activity change, negative = inhibition, hits mostly inhibitors; 2.3% of 330,000 active; AID 504467; note: potency is the fitted concentration of half-maximal effect; nearly all actives have a fitted effect of over 55% in size
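In this reporter screen, reduction of luminescence relative to DMSO vehicle indicated activity. Compounds and 5-fluorouridine were added together to 2,000 cells per well, incubated for 16 hr at 37 °C, then developed with ONE-Glo.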
Active calls of the source: *; i = inactive; ? = inconclusive; / = not tested or not shown. Unless noted, calls come from the whole dose curve; as a rule, active = well fitted curve in the direction sought with a large enough effect; inconclusive = small, poorly fitted or top-dose-only effect, or another doubt; inactive = no such curve, though single readings can be large; an effect the other way counts as inactive or inconclusive. % is set by controls: 0 for no effect and ±100 for the full control effect.

SMILES | VP16 counter | TDP1 cell noCPT | DT40 TDP1 CPT | RORgamma inh | IL-1B inflam inh | ELG1 repair inh
CC(C(=O)N1CCCC1)N(c1ccc(Cl)cc1)S(C)(=O)=O (stereo unspecified) | / | -3% | -9% | / | ? | /
Cc1ccc(Cl)cc1N1CCN(C(=O)c2c(C)oc3ncnc(N4CCCCC4)c23)CC1 | / | 6.5µM* | 9.2µM* | / | / | /
COC(=O)C1=C(C)N(Cc2ccccc2)C(=O)N[C@H]1c1ccc(Br)cc1 | 8% | 7% | 2% | 17% | -54* | -13%
O=C(O)c1ccccc1CSC1=NCCS1 | 5% | -1% | -9% | ? | 7 | 6%
Cc1ccc(Cl)cc1-n1ncc2c(NCCc3ccccc3)ncnc21 | / | 21µM* | 16µM* | / | / | /
O=C(NCCCN1CCCC1=O)C(=O)NCC1OCCCN1S(=O)(=O)c1cc(F)ccc1F (stereo unspecified) | -10% | -16% | -5% | -6% | i | 14%
CCCCCCC(=O)OCC(=O)c1ccc2c(c1)NC(=O)CO2 | -4% | 13µM* | 8.2µM* | -15% | -20 | -13%
Cc1ccc(-n2c(SCC(=O)Nc3ccc(Cl)cc3)nc(O)cc2=O)cc1 | 4% | 20% | 11% | 15% | 13 | ?
CCOC(=O)c1c(C)oc2c1c(C=NC1CCS(=O)(=O)C1)c(O)c1ccccc12 (stereo unspecified) | -1% | 21µM* | 23µM* | -16% | 0 | 3%
CCC1CCCCN1Cc1nc2c(c(=O)n(C)c(=O)n2C)n1CC(C)C (stereo unspecified) | -3% | ? | ? | 3% | 23 | ?
Cc1ccc(S(=O)(=O)N2CCOC23CCN(C(=O)c2ccc(Cl)cc2Cl)CC3)cc1 | 0% | 21µM* | ? | 32% | ? | ?
COCCCNC(=O)C1CCN(C(=O)c2ccc(-n3ccc4ccccc43)s2)CC1 | / | 16µM* | 18µM* | / | / | /
CC(NC(=O)COc1ccccc1Cl)c1ccccc1 (stereo unspecified) | 5% | ? | -19% | 5% | -12 | -29%
CSc1ccc(CNc2ccc(Cl)cc2)cc1 | 22% | -6% | -1% | 36% | -73* | ?
CCNC(=S)NNC(=S)NCc1ccccc1 | ? | ? | ? | 7.1µM* | -5 | -10%
C=CCn1c(O)c(N=NC(=S)Nc2cccc(C)c2)c2ccccc21 | 0.45µM* | 1.8µM* | 2.1µM* | 0.25µM* | -6 | 15%
CC(C)(C)C1CCN2CCCC(c3ccc([N+](=O)[O-])cc3)(C1)C21OCCO1 (stereo unspecified) | / | ? | 21µM* | / | 26 | /
Fc1ccc(F)c(C2=NNC(=NCC3CCCO3)SC2)c1 (stereo unspecified) | -58% | 2% | 7% | ? | 43 | 3%
COc1ccc(-c2nc(N)nc(N)n2)c(O)c1 | / | 16µM* | 15µM* | / | -24 | 23%
NCCC[C@@H](CC(=O)N[C@@H]1CCCC[C@H]1C(=O)N[C@H](CC(=O)N[C@@H](CCC(=O)O)CC(=O)O)Cc1c[nH]c2ccccc12)NC(=O)C[C@H](CO)NC(=O)[C@@H]1CNCC[C@H]1N | 1% | / | / | -23% | / | /
Cn1cc(CNCc2ccc(-n3cccn3)cc2)c(-c2ccccc2F)n1 | 11µM* | 21µM* | ? | ? | 28 | ?
COC(=O)c1ccc(NC(=O)CSc2nc(=O)n(Cc3ccco3)c3c2CCC3)cc1 | / | ? | -28% | / | / | /
CCN(CC)CCSc1nnc2c3cc(F)ccc3n(Cc3ccccc3)c2n1 | -7% | ? | ? | -18% | -64* | -3%
COCC#Cc1cnc2c(c1)C(=O)N([C@H](C)CO)C[C@H](C)[C@@H](CN(C)S(=O)(=O)c1ccccc1)O2 | / | 0% | 11% | / | 20 | /
CCCCCC(=O)CC[C@@H]1[C@@H](C/C=C\CCCC(=O)O)[C@@H](O)C[C@H]1O | -15% | / | / | 2% | / | /
SMILES | VP16 counter | TDP1 cell noCPT | DT40 TDP1 CPT | RORgamma inh | IL-1B inflam inh | ELG1 repair inh
Cc1ccc(-c2nn3c(C)nnc3s2)cc1NCc1c(F)cccc1Cl | 0% | 18µM* | 18µM* | ? | -21 | -16%
O=C(CSc1nc(Nc2ccccc2)c2ccccc2n1)c1ccc(Cl)cc1 | / | 18µM* | 13µM* | / | / | /
Cc1nonc1NC(=O)CSc1nc(C2CCCCC2)nc2ccccc12 | ? | 23µM* | 29µM* | ? | -74* | 2%
O=C(Cn1cnc2sc(-c3ccccc3)cc2c1=O)NCc1ccccc1 | 1% | 5.2µM* | 3.7µM* | 0% | 41 | 9%
O=C(Nc1ccccc1)c1cc(S(=O)(=O)Nc2cccnc2)ccc1Cl | -2% | -17% | -6% | -5% | 17 | -7%
CCc1ccc(S(=O)(=O)c2nnn3c2nc(N2CCOCC2)c2sccc23)cc1 | / | 1% | -9% | / | / | /
CCOC(=O)c1c(C)n(-c2ccc(C)cc2)c2c(C(C(C)=O)C(=O)O)c(Br)c(O)c(O)c12 (stereo unspecified) | -8% | 23µM* | 23µM* | -2% | -8 | -16%
Cc1ccc(CSc2nc3cccnc3n2Cc2ccc(C(=O)NCc3cccs3)cc2)cc1 | / | -3% | -28% | / | / | /
FC(F)(F)c1ccc(-n2cnc3ccccc32)nc1 | -10% | 6% | -20% | 41% | 10 | 14%
CCN(C[C@H]1N[C@@](C)(C(=O)OC)[C@H]2C(=O)N(Cc3ccccc3)C(=O)[C@@H]12)C(=O)Nc1ccc(OC)cc1 | / | -5% | -6% | / | -16 | 17%
CC1(C(=O)NS(=O)(=O)c2cccc(C#N)c2)CCN1C(=O)Cc1ccccc1Cl (stereo unspecified) | / | -3% | -17% | / | 4 | /
CCOc1c2ccc(C(=O)NCC34CC5CC(CC(C5)C3)C4)cc2nn1CC | 11µM* | 16µM* | 29µM* | ? | ? | 7%
CN(Cc1ccccc1)S(=O)(=O)c1ccc(Cl)c(C(=O)N2CCC(C(N)=O)CC2)c1 | / | 10µM* | 23µM* | / | 26 | -19%
CCOC(=O)N1CCC(NC(=S)Nc2ccc3nc(N4CCN(C)CC4)cc(C)c3c2)CC1 | ? | ? | -18% | -31% | -100* | 6%
